AHR activator: AHR activators, primary screen, cell-based, luminescence, luciferase reporter, human. Aryl hydrocarbon receptor (Homo sapiens), P35869. AHR-responsive luciferase reporter cells. activation, % at 5 µM. 2.5% of 320,000 active; in the data active means activation above about 47%;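 further: 0% = vehicle wells and 100% = reference agonist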
SENP7 block: SENP7 protease inhibitors, primary screen, biochemical, luminescence, uHTS | recombinant SENP7, Z-RLRGG-aminoluciferin luminescence, 40 min | inhibition, % at 5 µM | 1.5% of 330,000 active | Sentrin-specific protease 7 (Homo sapiens), Q9BQF6;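 active means inhibition above about 50% at the single test dose, limit read from the data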;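 further: plate controls were DMSO with enzyme for no effect and no enzyme buffer wells for full effect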
EBI2 antag: EBI2 receptor antagonists, beta-arrestin recruitment, primary screen, cell-based, luminescence, 7a,25-OHC stimulation, uHTS. AID 651636, 2012. 0.81% of 360,000 active. 7a,25-OHC stimulated. inhibition, % at 5 µM. G-protein coupled receptor 183 (Homo sapiens), P32249; in the data active means inhibition above about 38%;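 further: enzyme fragment complementation signal reports receptor beta-arrestin coupling in cells; 0% = agonist plus DMSO wells and 100% = wells without agonist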
Target sequence (P32249 whole entry, looked up, the tested form may be a part): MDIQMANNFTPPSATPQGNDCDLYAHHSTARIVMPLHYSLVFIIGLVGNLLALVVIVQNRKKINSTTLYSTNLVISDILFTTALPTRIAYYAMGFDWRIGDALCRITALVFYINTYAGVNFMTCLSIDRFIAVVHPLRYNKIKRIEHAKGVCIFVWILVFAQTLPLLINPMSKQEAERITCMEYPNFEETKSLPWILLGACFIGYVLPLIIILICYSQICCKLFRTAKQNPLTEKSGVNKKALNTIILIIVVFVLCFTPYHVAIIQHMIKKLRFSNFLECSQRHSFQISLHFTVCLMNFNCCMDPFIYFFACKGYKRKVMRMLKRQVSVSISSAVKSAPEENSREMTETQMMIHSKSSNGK
SENP8 block-1: SENP8 protease inhibitors, primary screen, biochemical, luminescence | Sentrin-specific protease 8 (Homo sapiens), Q96LD8 | purified SENP8, Z-RLRGG-aminoluciferin cleavage | inhibition, % at 10 µM | 1.2% of 330,000 active | AID 2540, 2010; in the data active means inhibition above about 50%
SENP8 block-2: human SENP8 protease inhibitors, primary screen, biochemical, fluorescence, Nedd8 protein substrate, uHTS; Sentrin-specific protease 8 (Homo sapiens), Q96LD8; recombinant SENP8; inhibition, % at 20 µM; 0.64% of 360,000 active; AID 602440, 2012; in the data active means inhibition mostly above about 40%, no sharp cut-off; inactive means mostly below about 27%
SENP6 block: SENP6 protease inhibitors, primary screen, biochemical, luminescence, uHTS. Recombinant SENP6 catalytic domain, aminoluciferin luminescence. inhibition, % at 10 µM. 1.8% of 330,000 active. Sentrin-specific protease 6 (Homo sapiens), Q9GZR1;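 active means inhibition above about 50% at the single tested dose, limit read from the data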;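 further: plate controls were DMSO wells with enzyme for no effect and DMSO wells lacking enzyme for full effect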
SENP8 confirm: SENP8 protease inhibitors, retest, confirmation, biochemical, luminescence, single concentration; Recombinant SENP8, Z-RLRGG-aminoluciferin luminescence, 60 min; inhibition, % at 12.5 µM; shares compounds with SENP7 block; AID 488912, 2010; 40% of 6,200 active;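 active means mean inhibition across replicates above about 50%, limit read from the data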
SENP6 confirm: SENP6 protease inhibitors, confirmation, biochemical, luminescence, single concentration. shares compounds with SENP7 block. recombinant SENP6, Z-RLRGG-aminoluciferin luminescence. inhibition, % at 12.5 µM. 58% of 6,200 active
SENP7 confirm: SENP7 protease inhibitors, retest, confirmation, biochemical, luminescence, single concentration | 69% of 6,200 active | shares compounds with SENP7 block | inhibition, % at 12.5 µM | recombinant SENP7, Z-RLRGG-aminoluciferin luminescence, 40 min
Casp3 SENP sel: caspase-3 protease inhibitors, confirmation, selectivity assay for SENP inhibitor project, biochemical, single concentration; purified caspase-3, Z-DEVD-aminoluciferin luminescence, 60 min; 60% of 6,200 active; inhibition, % at 12.5 µM; AID 488918, 2010; shares compounds with SENP7 block;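 active means mean inhibition above about 50%, limit read from the data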;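 further: plate controls were enzyme with DMSO for no effect and wells without caspase-3 for full effect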
Target sequence (P42574 28-227 limits assumed): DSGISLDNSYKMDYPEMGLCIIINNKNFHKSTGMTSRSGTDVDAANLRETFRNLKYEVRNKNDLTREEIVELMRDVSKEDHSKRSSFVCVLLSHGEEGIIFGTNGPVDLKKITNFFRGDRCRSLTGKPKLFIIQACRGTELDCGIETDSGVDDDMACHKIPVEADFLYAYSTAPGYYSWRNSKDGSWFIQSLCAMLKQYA
Luc interf: luminescence interference (SENP counter-screen). shares compounds with SENP7 block. Pre-incubated SENP8/Z-RLRGG-aminoluciferin, luciferase luminescence interference. inhibition, % at 12.5 µM. 39% of 6,200 active. AID 488919;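 active means mean inhibition above about 50% when retested at one dose, limit read from the data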;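 further: plate controls were DMSO wells with completed reaction for no effect and substrate without enzyme for full effect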
Numbers without * were called inactive; . = not tested or not shown. Hits are enriched below; roughly 5% of the tested compounds scored in any of these assays.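 How the source made its calls, unless noted: active means mean inhibition above about 50% in the one-dose retest (limit read from the data); inactive means the rest.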

SMILES	AHR activator	SENP7 block	EBI2 antag	SENP8 block-1	SENP8 block-2	SENP6 block	SENP8 confirm	SENP6 confirm	SENP7 confirm	Casp3 SENP sel	Luc interf
c1ccc2sc(NN=C3CCCCCC3)nc2c1	51*	83*	12	81*	-16	91*	89*	94*	101*	87*	54*
CSc1ccccc1C(=O)Nc1ccc(C)c(C)c1	19	68*	2	39	-2	65*	54*	52*	84*	74*	70*
CC(=O)OC[C@@H]1CN(Cc2ccccc2)C[C@H](n2cnc3c(NC4CC4)ncnc32)O1	.	.	10	.	0	.	.	.	.	.	.
COc1ccccc1NC(=O)CSc1ccc2nnc(-c3ccncc3)n2n1	27	-1	0	-3	-1	0	.	.	.	.	.
COc1ccc(C2C=C(C34CC5CC(CC(C5)C3)C4)NC(=S)N2)cc1 (configuration not stated)	0	11	2	5	7	-3	.	.	.	.	.
CCc1nnc(SCC(=O)Nc2ccccc2Cl)nc1CC	5	-3	-8	-1	-7	7	.	.	.	.	.
Clc1ccc(SCc2nc3ccccc3[nH]2)cc1	-1	44	8	26	-6	40	.	.	.	.	.
Cc1cc(C)cc(C(=O)N2CCN(Cc3ccc4c(c3)OCO4)CC2)c1	0	-3	5	-6	15	19	.	.	.	.	.
COc1ccccc1Nc1nc(N)nc(CSc2ncccn2)n1	8	1	-1	0	24	-1	.	.	.	.	.
c1ccc(-c2ccc3sccc3n2)cc1	1	85*	0	75*	16	83*	36	78*	94*	79*	57*
N/C(=N\OC(=O)c1ccc(Cl)cc1Cl)c1ccncc1	1	62*	-3	59*	15	77*	62*	64*	84*	73*	64*
CCC(=O)Nc1ccc(OCc2nc3ccccc3s2)cc1	58*	75*	17	76*	-34	45	13	80*	96*	75*	15
N/C(=N\OC(=O)COc1cc(Cl)c(Cl)cc1Cl)c1ccccn1	1	77*	1	58*	16	79*	12	55*	10	52*	12
CSc1ccc(/C=C(\C#N)C(=O)NC2CCCCC2C)cc1 (configuration not stated)	2	7	32	-1	-69	-1	.	.	.	.	.
CCOC(=O)C(C)Sc1nnc(NC(=O)c2ccc3c(c2)OCO3)s1 (configuration not stated)	4	4	-1	1	-9	-8	.	.	.	.	.
CSc1nc2ccc(NC(=O)c3ccc(=O)n(C)n3)cc2s1	12	84*	-7	71*	5	92*	-4	31	61*	55*	26
COc1cccc(CNc2cccc3cccnc23)c1O	9	66*	12	80*	33	79*	-6	11	16	2	14
S=C1NC(c2ccccc2)N2C(=S)NC(c3ccccc3)N12 (configuration not stated)	1	52*	-4	38	15	69*	8	15	45	6	8
COc1cc(CNc2ccc(C(=O)O)cc2)cc(Br)c1OCC(=O)NC(C)(C)C	-3	-3	-12	-2	6	2	.	.	.	.	.
CC(=O)CSc1nc2ccccc2o1	11	-11	-8	-11	26	1	.	.	.	.	.
O=C(O)c1cc(N/N=C/c2ccc3c(c2)OCO3)ccc1Cl	7	7	-13	69*	-73	66*	3	81*	95*	63*	83*
O=C1C(=O)c2ccccc2C(O)=C1CCCCl	1	8	-2	26	21	55*	53*	66*	13	8	1
COc1ccccc1NC(=O)c1ccc2nc(-c3ccccc3)c(-c3ccccc3)nc2c1	-2	10	5	-3	-1	6	.	.	.	.	.
C=CC1=C2C=C(C3CC3)N(CCCN(CC)CC)C=C2C(=O)C(C)(OC(=O)c2ccco2)C1=O (configuration not stated)	0	-7	-13	7	23	-1	.	.	.	.	.
C/C(=N\NC(=O)c1n[nH]c2c1CCC2)c1cccs1	-12	87*	-3	82*	27	87*	13	5	-8	10	1
SMILES	AHR activator	SENP7 block	EBI2 antag	SENP8 block-1	SENP8 block-2	SENP6 block	SENP8 confirm	SENP6 confirm	SENP7 confirm	Casp3 SENP sel	Luc interf
Cc1ccsc1CN(C)CC(=O)NCC(=O)Nc1ccc(F)cc1	11	9	-7	-5	4	0	.	.	.	.	.
O=S1(=O)CCN(C2CCCCCCC2)CC1	.	.	-4	.	26	.	.	.	.	.	.
C/C(=N/OC(=O)c1ccccc1)c1oc(C)nc1C	-1	78*	-8	48	20	62*	67*	67*	90*	87*	52*
CN1C(C(=O)NCc2ccc(OC(F)(F)F)cc2)CC2Cn3c(nc4cc(Cl)c(Cl)cc43)C21 (configuration not stated)	5	12	15	-19	-4	-16	.	.	.	.	.
O=[N+]([O-])c1ccc(N/N=C/c2cccc(O)c2)cc1	0	53*	23	77*	-64	82*	90*	89*	94*	37	86*
CCOc1ccc(CN(C)C(=O)CNC(=O)C2CCCCC2)cc1OC	-1	-7	-9	-2	8	-24	.	.	.	.	.
Cc1nnc(N/N=C/c2c(Cl)cccc2Cl)n1N	12	4	-4	3	15	-14	.	.	.	.	.
